Source: PubChem BioAssay (EPA / NIEHS)
Activity calls are given as the source filed them. How the source made its calls: active means hit-call score of the fitted dose curve at least 0.9, where 1 is the maximum; inactive means score below 0.9.

Key:
[1] = read-out: Vascular cell adhesion molecule 1 (VCAM1), VCAM1 (gene 7412); test: BSK_CASM3C_VCAM1: BioMAP Diversity Plus: CASM3C Assay for Vascular cell adhesion molecule 1 (VCAM1) Biomarker Activity (AID 2283055); details: primary human coronary artery smooth muscle cells; actives raise or lower the signal;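 further: VCAM-1 protein level quantified by ELISA on the cells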
[2] = read-out: Collagen III, COL3A1 (gene 1281); test: BSK_hDFCGF_CollagenIII: BioMAP Diversity Plus: hDFCGF Assay for Collagen III Biomarker Activity (AID 2283056); details: primary human foreskin fibroblasts; actives raise or lower the signal
In short: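 Cells: human foreskin fibroblasts, primary. Dosing followed by 24 h incubation, then ELISA for collagen III. Both increases and decreases scored relative to DMSO.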

[3] = read-out: Epidermal growth factor receptor (EGFR), EGFR (gene 1956); test: BSK_hDFCGF_EGFR: BioMAP Diversity Plus: hDFCGF Assay for Epidermal growth factor receptor (EGFR) Biomarker Activity (AID 2283057); details: primary human foreskin fibroblasts; actives raise or lower the signal
In short: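 hDFCGF system, primary human foreskin fibroblasts; compound 24 h; EGFR measured by ELISA; DMSO = negative control/baseline; bidirectional fitting.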

[4] = read-out: Interleukin-8 (IL8), CXCL8 (gene 3576); test: BSK_hDFCGF_IL8: BioMAP Diversity Plus: hDFCGF Assay for Interleukin-8 (IL8) Biomarker Activity (AID 2283058); details: primary human foreskin fibroblasts; actives raise or lower the signal
In short: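 IL-8 levels from compound-treated primary human fibroblasts were read by ELISA at 24 h, with DMSO serving as baseline for bidirectional fitting.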

[5] = BSK_hDFCGF_Proliferation: Cell Proliferation Assessment in the BioMAP Diversity Plus: hDFCGF Assay (AID 2283059); details: primary human foreskin fibroblasts;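 further: curves fitted for both rise and fall of signal versus DMSO baseline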
In short: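 Steps: dose primary human dermal fibroblasts (foreskin); […] fix in 10% TCA; stain with 0.1% SRB; read 560 nm; fit gain or loss of signal against DMSO.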

[6] = read-out: Macrophage colony-stimulating factor (MCSF), CSF1 (gene 1435); test: BSK_hDFCGF_MCSF: BioMAP Diversity Plus: hDFCGF Assay for Macrophage colony-stimulating factor (MCSF) Biomarker Activity (AID 2283060); details: primary human foreskin fibroblasts; actives raise or lower the signal
In short: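 M-CSF levels, determined by ELISA, are taken at 24 h after dosing human skin fibroblasts. Responses in either direction are fitted with DMSO serving as the baseline.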

[7] = read-out: TIMP metallopeptidase inhibitor 1 (TIMP1), TIMP1 (gene 7076); test: BSK_hDFCGF_TIMP1: BioMAP Diversity Plus: hDFCGF Assay for TIMP metallopeptidase inhibitor 1 (TIMP1) Biomarker Activity (AID 2283062); details: primary human foreskin fibroblasts; actives raise or lower the signal
In short: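 Fibroblasts from human foreskin are treated with test chemical and harvested at 24 h. TIMP-1 is quantified by ELISA, and gain or loss of signal is scored against DMSO.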

[8] = read-out: Monokine induced gamma interferon (MIG), CXCL9 (gene 4283); test: BSK_hDFCGF_MIG: BioMAP Diversity Plus: hDFCGF Assay for Monokine induced gamma interferon (MIG) Biomarker Activity (AID 2283063); details: primary human foreskin fibroblasts; actives raise or lower the signal
In short: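 MIG signal, determined by ELISA, reflects 24 h chemical exposure of human skin primary fibroblasts. DMSO serves as negative control and baseline.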

[9] = read-out: Matrix Metallopeptidase 1 (MMP1), MMP1 (gene 4312); test: BSK_hDFCGF_MMP1: BioMAP Diversity Plus: hDFCGF Assay for Matrix Metallopeptidase 1 (MMP1) Biomarker Activity (AID 2283064); details: primary human foreskin fibroblasts; actives raise or lower the signal
In short: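 hDFCGF primary fibroblasts (human foreskin); chemical added; 24 h; MMP1 by ELISA; bidirectional fit vs DMSO.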

[10] = BSK_hDFCGF_SRB: Viability Assessment in the BioMAP Diversity Plus: hDFCGF Assay (AID 2283061); details: primary human foreskin fibroblasts;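 further: cells exposed to compound for 24 h before the read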
In short: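 Cells were dosed with test chemical, cultured 24 h, fixed with 10% TCA, then stained with 0.1% SRB and read at 560 nm. The fibroblasts were human foreskin primary cells, and DMSO served as baseline.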

Row | SMILES | outcome [1] | outcome [2] | outcome [3] | outcome [4] | outcome [5] | outcome [6] | outcome [7] | outcome [8] | outcome [9] | outcome [10] | AC50 [1] | AC50 [2] | AC50 [5] | AC50 [10] | AC50 [6]
1 | CC(=O)OC[C@H]1O[C@@](COC(C)=O)(O[C@H]2O[C@H](COC(C)=O)[C@@H](OC(C)=O)[C@H](OC(C)=O)[C@H]2OC(C)=O)[C@@H](OC(C)=O)[C@@H]1OC(C)=O | inactive | inactive | inactive | inactive | inactive | inactive | inactive | inactive | inactive | – | – | – | – | – | –
2 | Nc1nc2ncc(CNc3ccc(C(=O)N[C@@H](CCC(=O)O)C(=O)O)cc3)nc2c(=O)[nH]1 | inactive | inactive | inactive | inactive | inactive | inactive | inactive | – | inactive | inactive | – | – | – | – | –
3 | O=C1CCCCCN1 | inactive | inactive | inactive | inactive | inactive | inactive | inactive | inactive | inactive | – | – | – | – | – | –
4 | COC(=O)c1c(Cl)c(Cl)c(C(=O)OC)c(Cl)c1Cl | inactive | inactive | inactive | inactive | inactive | inactive | inactive | inactive | inactive | – | – | – | – | – | –
5 | CCCCCCCCCCCCc1ccccc1 | inactive | inactive | inactive | inactive | inactive | inactive | inactive | inactive | inactive | – | – | – | – | – | –
6 | CNS(=O)(=O)c1cc(C(=O)N2CCC(CCN3C4CCC3CC(n3c(C)nc5ccccc53)C4)(c3cccc(F)c3)CC2)c(Cl)cc1F (stereo not given) | – | – | inactive | inactive | – | inactive | inactive | – | inactive | – | 6.7 µM (active) | 20 µM (active) | 11.5 µM (active) | 24.8 µM (active) | –
7 | CC(O)CN(CCN(CC(C)O)CC(C)O)CC(C)O (stereo not given) | inactive | inactive | inactive | inactive | inactive | inactive | inactive | inactive | inactive | – | – | – | – | – | –
8 | C=CC(=C)CCC=C(C)C | inactive | inactive | inactive | inactive | inactive | inactive | inactive | – | inactive | inactive | – | – | – | – | –
9 | CN(C)c1ccc(N=NS(=O)(=O)O)cc1 | inactive | – | inactive | inactive | – | – | inactive | – | inactive | inactive | – | 4.35 µM (active) | 12.8 µM (active) | – | 9.62 µM (active)
10 | CCCCC(CC)COC(=O)CCCCCCCCC(=O)OCC(CC)CCCC (stereo not given) | inactive | inactive | inactive | inactive | inactive | inactive | inactive | – | inactive | inactive | – | – | – | – | –
